This passage reports binding signal results from publication PMC7862700, “An all-to-all approach to the identification of sequence-specific readers for epigenetic DNA modifications on cytosine”.

Test in all cases: DAPPL (digital affinity profiling via proximity ligation, sequencing); 10 mM Tris-HCl pH 7.5, 50 mM NaCl, 1 mM DTT, 4% glycerol, room temperature, 30 min; GST-TFs on glutathione beads, 16-mer random dsDNA library, 0.1% formaldehyde crosslink after washing; high values mean tight binding
Holding throughout (settings): protein: recombinant; tags: N-terminal GST; dsDNA, one strand shown

The target in experiment [1] is T1, FLI1 (Homo sapiens, UniProt Q01543 1-452).
T1 sequence: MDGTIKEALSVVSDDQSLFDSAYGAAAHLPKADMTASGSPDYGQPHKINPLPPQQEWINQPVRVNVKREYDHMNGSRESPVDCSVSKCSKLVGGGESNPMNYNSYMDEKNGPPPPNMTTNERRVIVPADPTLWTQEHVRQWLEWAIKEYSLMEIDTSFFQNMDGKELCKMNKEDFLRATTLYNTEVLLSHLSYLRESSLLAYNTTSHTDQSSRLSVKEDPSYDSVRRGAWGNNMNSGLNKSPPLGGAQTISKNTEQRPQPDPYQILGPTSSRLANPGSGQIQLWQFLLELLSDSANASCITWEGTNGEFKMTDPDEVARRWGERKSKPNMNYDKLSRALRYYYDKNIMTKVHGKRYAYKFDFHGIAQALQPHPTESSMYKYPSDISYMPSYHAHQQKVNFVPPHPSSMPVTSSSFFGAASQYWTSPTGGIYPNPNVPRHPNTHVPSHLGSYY
Put shortly: (§1)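 GST fusions of human transcription factors were expressed in yeast and captured with glutathione beads. Once given DNA barcodes and pooled alongside a tag-only sample, they were incubated for 30 min at room temperature with 200 nmole of a random double-stranded 16-mer DNA library in Tris/NaCl/DTT/glycerol buffer, then washed, crosslinked (0.1% formaldehyde), proximity-ligated, PCR-amplified and sequenced on an Illumina NextSeq500. The binding signal of each hexamer is its read frequency for a factor divided by its frequency for the tag-only sample.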

Experiment [2] addresses T2, ELK1 (Homo sapiens, UniProt P19419 1-428).
T2 sequence: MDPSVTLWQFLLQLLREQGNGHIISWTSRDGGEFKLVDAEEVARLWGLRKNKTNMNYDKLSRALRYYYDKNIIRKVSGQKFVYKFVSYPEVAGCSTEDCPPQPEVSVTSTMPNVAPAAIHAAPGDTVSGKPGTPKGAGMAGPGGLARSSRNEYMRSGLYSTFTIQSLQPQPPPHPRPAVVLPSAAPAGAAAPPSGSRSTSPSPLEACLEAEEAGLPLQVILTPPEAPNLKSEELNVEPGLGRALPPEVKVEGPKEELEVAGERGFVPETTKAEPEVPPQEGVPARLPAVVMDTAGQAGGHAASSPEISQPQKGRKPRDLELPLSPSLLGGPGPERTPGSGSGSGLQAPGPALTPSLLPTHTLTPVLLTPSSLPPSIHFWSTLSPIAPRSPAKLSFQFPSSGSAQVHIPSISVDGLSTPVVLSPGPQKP
Put shortly:
as §1

Experiment [3] deals with T3, GABPA (Homo sapiens, UniProt Q06546 1-454).
T3 sequence: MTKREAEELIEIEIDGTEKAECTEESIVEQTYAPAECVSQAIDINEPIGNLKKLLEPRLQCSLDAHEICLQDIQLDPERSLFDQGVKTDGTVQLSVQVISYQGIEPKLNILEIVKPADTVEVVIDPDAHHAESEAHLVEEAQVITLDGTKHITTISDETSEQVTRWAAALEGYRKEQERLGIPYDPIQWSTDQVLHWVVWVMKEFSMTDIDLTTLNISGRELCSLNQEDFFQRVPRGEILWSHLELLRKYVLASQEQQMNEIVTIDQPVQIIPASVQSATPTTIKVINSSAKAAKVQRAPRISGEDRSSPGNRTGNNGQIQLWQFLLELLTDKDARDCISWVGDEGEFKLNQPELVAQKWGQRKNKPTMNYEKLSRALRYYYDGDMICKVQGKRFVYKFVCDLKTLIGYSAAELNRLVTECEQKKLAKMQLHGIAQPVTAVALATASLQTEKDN
Put shortly:
as §1

Experiment [4] deals with T4, ERG (Homo sapiens, UniProt P11308 1-479).
T4 sequence: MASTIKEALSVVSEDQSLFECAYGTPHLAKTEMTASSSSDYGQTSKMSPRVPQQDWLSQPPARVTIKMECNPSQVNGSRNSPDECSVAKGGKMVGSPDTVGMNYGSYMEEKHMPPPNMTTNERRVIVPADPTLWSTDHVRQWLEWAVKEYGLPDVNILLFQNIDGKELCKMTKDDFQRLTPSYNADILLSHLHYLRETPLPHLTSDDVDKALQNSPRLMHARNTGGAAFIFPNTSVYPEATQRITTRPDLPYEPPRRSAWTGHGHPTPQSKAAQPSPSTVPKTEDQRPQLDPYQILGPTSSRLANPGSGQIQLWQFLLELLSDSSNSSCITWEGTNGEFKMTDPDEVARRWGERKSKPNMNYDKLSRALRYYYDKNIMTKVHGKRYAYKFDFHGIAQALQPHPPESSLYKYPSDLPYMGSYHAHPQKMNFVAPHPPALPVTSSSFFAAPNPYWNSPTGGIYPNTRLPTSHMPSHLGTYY
Put shortly:
as §1

The target of experiment [5] is ELF1 (Homo sapiens, UniProt P32519 1-619). In outline: as §1
Sequence of ELF1 (P32519 whole entry): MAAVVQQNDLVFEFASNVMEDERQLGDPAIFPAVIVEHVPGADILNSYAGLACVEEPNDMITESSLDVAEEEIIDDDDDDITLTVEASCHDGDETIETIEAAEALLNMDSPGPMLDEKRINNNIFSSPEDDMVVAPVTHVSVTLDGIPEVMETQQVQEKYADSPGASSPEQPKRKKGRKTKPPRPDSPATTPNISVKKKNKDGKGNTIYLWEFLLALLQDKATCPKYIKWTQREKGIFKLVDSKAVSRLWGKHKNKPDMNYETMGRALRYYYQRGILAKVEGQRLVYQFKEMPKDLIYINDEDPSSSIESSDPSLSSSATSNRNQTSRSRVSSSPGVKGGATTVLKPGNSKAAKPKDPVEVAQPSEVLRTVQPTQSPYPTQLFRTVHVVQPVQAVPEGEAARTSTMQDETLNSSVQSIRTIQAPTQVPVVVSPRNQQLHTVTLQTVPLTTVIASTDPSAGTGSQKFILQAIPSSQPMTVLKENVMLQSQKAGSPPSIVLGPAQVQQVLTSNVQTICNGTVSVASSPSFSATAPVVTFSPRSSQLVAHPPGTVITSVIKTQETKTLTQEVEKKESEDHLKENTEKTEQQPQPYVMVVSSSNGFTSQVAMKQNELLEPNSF
Experiment [6] concerns the target T5, EHF (Homo sapiens, UniProt Q9NZC4 1-300).
T5 sequence: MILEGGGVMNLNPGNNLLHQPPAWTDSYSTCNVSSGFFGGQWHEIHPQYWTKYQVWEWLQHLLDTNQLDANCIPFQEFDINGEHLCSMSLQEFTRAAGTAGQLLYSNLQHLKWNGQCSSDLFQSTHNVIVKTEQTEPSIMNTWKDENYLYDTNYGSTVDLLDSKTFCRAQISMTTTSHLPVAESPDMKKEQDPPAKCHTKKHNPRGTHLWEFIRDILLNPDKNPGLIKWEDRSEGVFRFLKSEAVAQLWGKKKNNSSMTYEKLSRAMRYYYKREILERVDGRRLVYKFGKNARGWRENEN
In outline:
as §1

In experiment [7] the target is SPI1 (Homo sapiens, UniProt P17947 1-270). In outline: as §1
In experiment [8] the target is SPIB (Homo sapiens, UniProt Q01892 1-262). In outline: as §1
Sequence of SPIB (Q01892 whole entry): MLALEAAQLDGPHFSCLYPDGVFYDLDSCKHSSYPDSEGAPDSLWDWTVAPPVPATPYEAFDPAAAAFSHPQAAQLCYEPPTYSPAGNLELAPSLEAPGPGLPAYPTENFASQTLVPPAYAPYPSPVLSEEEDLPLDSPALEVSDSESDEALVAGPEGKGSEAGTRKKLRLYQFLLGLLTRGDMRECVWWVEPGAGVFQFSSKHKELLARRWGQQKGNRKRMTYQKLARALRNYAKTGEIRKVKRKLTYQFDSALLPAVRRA
Experiment [9] has as its target T6, ELK3 (Homo sapiens, UniProt P41970 1-407).
T6 sequence: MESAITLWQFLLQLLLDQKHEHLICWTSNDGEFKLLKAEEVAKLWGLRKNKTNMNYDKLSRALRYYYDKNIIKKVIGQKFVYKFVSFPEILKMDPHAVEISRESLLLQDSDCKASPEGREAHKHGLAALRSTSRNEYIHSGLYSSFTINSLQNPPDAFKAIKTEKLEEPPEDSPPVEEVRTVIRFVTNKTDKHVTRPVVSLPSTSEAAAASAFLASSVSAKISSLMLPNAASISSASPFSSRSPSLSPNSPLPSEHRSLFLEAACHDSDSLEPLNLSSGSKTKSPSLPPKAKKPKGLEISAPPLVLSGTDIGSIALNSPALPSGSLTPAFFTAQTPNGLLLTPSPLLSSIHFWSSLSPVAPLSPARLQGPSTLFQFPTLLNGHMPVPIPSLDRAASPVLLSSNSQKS
In outline:
as §1

Take GATGTT: the binding signal in experiment [1] is 1.28 fold enrichment (6-mer frequency, TF over GST control); in experiment [2], 1.34 fold enrichment (6-mer frequency, TF over GST control); in experiment [3], 1.27 fold enrichment (6-mer frequency, TF over GST control); in experiment [4] it was 1.28 fold enrichment (6-mer frequency, TF over GST control); in experiment [5], 1.25 fold enrichment (6-mer frequency, TF over GST control); in experiment [6], 1.32 fold enrichment (6-mer frequency, TF over GST control). The binding signal in [7] is 1.25 fold enrichment (6-mer frequency, TF over GST control); in experiment [8], 1.2 fold enrichment (6-mer frequency, TF over GST control); in experiment [9] it was 1.22 fold enrichment (6-mer frequency, TF over GST control).

Take TCCTCA: the binding signal was 1.53 fold enrichment (6-mer frequency, TF over GST control) in experiment [1]; 1.47 fold enrichment (6-mer frequency, TF over GST control) in experiment [2]; 1.6 fold enrichment (6-mer frequency, TF over GST control) in experiment [3]; 1.51 fold enrichment (6-mer frequency, TF over GST control) in experiment [4]; 1.49 fold enrichment (6-mer frequency, TF over GST control) in experiment [5]; 1.65 fold enrichment (6-mer frequency, TF over GST control) in experiment [6]. Also, the binding signal in [7] is 2.25 fold enrichment (6-mer frequency, TF over GST control); in [8], 1.6 fold enrichment (6-mer frequency, TF over GST control); in experiment [9] it was 1.55 fold enrichment (6-mer frequency, TF over GST control).

Regarding TGTTTC, the binding signal in [1] was 1.91 fold enrichment (6-mer frequency, TF over GST control); in experiment [2], 1.85 fold enrichment (6-mer frequency, TF over GST control); in experiment [3], 1.59 fold enrichment (6-mer frequency, TF over GST control); in [4] it was 1.97 fold enrichment (6-mer frequency, TF over GST control); in experiment [5] it was 1.8 fold enrichment (6-mer frequency, TF over GST control); in experiment [6], 1.79 fold enrichment (6-mer frequency, TF over GST control). The binding signal is 1.69 fold enrichment (6-mer frequency, TF over GST control) in experiment [7]; 1.74 fold enrichment (6-mer frequency, TF over GST control) in experiment [8]; 1.61 fold enrichment (6-mer frequency, TF over GST control) in experiment [9].

For CTCAAG, the binding signal in experiment [1] was 1.29 fold enrichment (6-mer frequency, TF over GST control); in [2], 1.17 fold enrichment (6-mer frequency, TF over GST control); in experiment [3], 1.14 fold enrichment (6-mer frequency, TF over GST control); in [4], 1.18 fold enrichment (6-mer frequency, TF over GST control); in experiment [5], 1.18 fold enrichment (6-mer frequency, TF over GST control); in experiment [6] it was 1.21 fold enrichment (6-mer frequency, TF over GST control). Further, the binding signal in experiment [7] is 1.22 fold enrichment (6-mer frequency, TF over GST control); in experiment [8], 1.2 fold enrichment (6-mer frequency, TF over GST control); in experiment [9], 1.32 fold enrichment (6-mer frequency, TF over GST control).

TGTATG: the binding signal in experiment [1] is 1.31 fold enrichment (6-mer frequency, TF over GST control); in [2], 1.16 fold enrichment (6-mer frequency, TF over GST control); in [3], 1.25 fold enrichment (6-mer frequency, TF over GST control); in experiment [4] it was 1.14 fold enrichment (6-mer frequency, TF over GST control); in [5] it was 1.23 fold enrichment (6-mer frequency, TF over GST control); in experiment [6], 1.2 fold enrichment (6-mer frequency, TF over GST control). For the same sequence, the binding signal was 1.18 fold enrichment (6-mer frequency, TF over GST control) in [7]; 1.16 fold enrichment (6-mer frequency, TF over GST control) in experiment [8]; 1.22 fold enrichment (6-mer frequency, TF over GST control) in experiment [9].

With GATTAT, the binding signal was 1.04 fold enrichment (6-mer frequency, TF over GST control) in [1]; 1.1 fold enrichment (6-mer frequency, TF over GST control) in [2]; 1.1 fold enrichment (6-mer frequency, TF over GST control) in experiment [3]; 1.06 fold enrichment (6-mer frequency, TF over GST control) in experiment [4]; 1.02 fold enrichment (6-mer frequency, TF over GST control) in [5]; 1.09 fold enrichment (6-mer frequency, TF over GST control) in experiment [6]. Besides, the binding signal is 1.03 fold enrichment (6-mer frequency, TF over GST control) in experiment [7]; 1.11 fold enrichment (6-mer frequency, TF over GST control) in experiment [8]; 1.07 fold enrichment (6-mer frequency, TF over GST control) in experiment [9].

Turning to TCTGCG, the binding signal in experiment [1] is 1.12 fold enrichment (6-mer frequency, TF over GST control); in experiment [2] it was 1.28 fold enrichment (6-mer frequency, TF over GST control); in experiment [3] it was 1.27 fold enrichment (6-mer frequency, TF over GST control); in [4], 1.18 fold enrichment (6-mer frequency, TF over GST control); in [5] it was 1.2 fold enrichment (6-mer frequency, TF over GST control); in experiment [6], 1.23 fold enrichment (6-mer frequency, TF over GST control). For the same sequence, the binding signal in [7] is 1.28 fold enrichment (6-mer frequency, TF over GST control); in experiment [8], 1.23 fold enrichment (6-mer frequency, TF over GST control); in [9] it was 1.11 fold enrichment (6-mer frequency, TF over GST control).

With TAAGAT, the binding signal was 1.17 fold enrichment (6-mer frequency, TF over GST control) in experiment [1]; 1.26 fold enrichment (6-mer frequency, TF over GST control) in experiment [2]; 1.19 fold enrichment (6-mer frequency, TF over GST control) in experiment [3]; 1.21 fold enrichment (6-mer frequency, TF over GST control) in experiment [4]; 1.24 fold enrichment (6-mer frequency, TF over GST control) in experiment [5]; 1.3 fold enrichment (6-mer frequency, TF over GST control) in experiment [6]. Moreover, the binding signal in experiment [7] is 1.21 fold enrichment (6-mer frequency, TF over GST control); in experiment [8], 1.31 fold enrichment (6-mer frequency, TF over GST control); in experiment [9], 1.2 fold enrichment (6-mer frequency, TF over GST control).
